# Laboratory results taken from paper PMC7826789 (International Journal of Molecular Sciences, 2021).
# Columns and labels:
# Settings in all cases: Compound Concentration (nM):1000
# ACVR2B = tested on: ACVR2B
# ACVRL1 = tested on: ACVRL1
# ADCK3 = tested on: T1, ADCK3
# T1 construct: gene CABC1
# ADCK4 = tested on: ADCK4
# AKT1 = tested on: AKT1
# AKT2 = tested on: AKT2
# AKT3 = tested on: AKT3
# ALK(C1156Y) = tested on: ALK(C1156Y)
# ALK(L1196M) = tested on: ALK(L1196M)
# ALK = tested on: ALK
# AMPK-alpha1 = tested on: T2, AMPK-alpha1
# T2 construct: gene PRKAA1
# AMPK-alpha2 = tested on: T3, AMPK-alpha2
# T3 construct: gene PRKAA2
# ANKK1 = tested on: ANKK1
# ARK5 = tested on: T4, ARK5
# T4 construct: gene NUAK1
# ASK1 = tested on: T5, ASK1
# T5 construct: gene MAP3K5
# ASK2 = tested on: T6, ASK2
# T6 construct: gene MAP3K6
# AURKA = tested on: AURKA
# AURKB = tested on: AURKB
# AURKC = tested on: AURKC
# AXL = tested on: AXL
# 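Note: KINOMEscan scanMAX binding as percent activity remaining versus control; lower means stronger binding.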
Structure (SMILES),Percent Control (ACVR2B) [%],Percent Control (ACVRL1) [%],Percent Control (ADCK3) [%],Percent Control (ADCK4) [%],Percent Control (AKT1) [%],Percent Control (AKT2) [%],Percent Control (AKT3) [%],Percent Control (ALK(C1156Y)) [%],Percent Control (ALK(L1196M)) [%],Percent Control (ALK) [%],Percent Control (AMPK-alpha1) [%],Percent Control (AMPK-alpha2) [%],Percent Control (ANKK1) [%],Percent Control (ARK5) [%],Percent Control (ASK1) [%],Percent Control (ASK2) [%],Percent Control (AURKA) [%],Percent Control (AURKB) [%],Percent Control (AURKC) [%],Percent Control (AXL) [%]
Cl.O=C(O[C@H]1CN[C@H](C#Cc2cc3ncnc(Nc4ccc5c(cnn5Cc5ccccc5)c4)c3s2)C1)N1CCOCC1 [GSK200398A],100,82,100,100,92,100,100,94,88,100,100,92,100,91,100,88,71,84,100,100
COC(=O)Nc1nc2ccc(Oc3ccc(NC(=O)Nc4cc(C(F)(F)F)ccc4F)cc3)cc2s1.Cl [GW693917A],100,65,100,75,84,100,100,89,87,100,69,82,85,100,100,64,71,13,50,6
C/C(Nc1ccc(S(N)(=O)=O)cc1)=C1/C(=O)Nc2ccccc21 [GW335962X],100,78,100,100,81,94,88,54,60,54,78,87,50,100,100,69,66,16,71,73
CCS(=O)(=O)c1ccc(OC)c(Nc2ncc(-c3cccc(OC)c3)o2)c1 [GW580509X],100,50,100,100,100,100,100,87,100,100,100,100,95,100,100,85,88,83,100,95
O=C(Nc1n[nH]c2nc(-c3ccc(O)cc3)c(Br)cc12)C1CC1 [SB-725317],79,65,100,100,100,100,85,54,87,75,100,100,100,100,100,100,100,91,59,100
NS(=O)(=O)c1ccc(Nc2ncc(-c3ccccc3)o2)cc1 [GW572399X],100,100,100,100,100,100,100,96,96,87,100,95,82,100,100,77,100,43,100,100
COc1cc(/C=N/Nc2ncnc3[nH]ncc23)ccc1O [GW578748X],40,67,100,100,100,100,100,82,75,98,79,54,21,100,100,75,41,56,58,65
CCn1c(-c2nonc2N)nc2c(C#CC(C)(C)O)nc(OCCNC)cc21.Cl [GSK949675],99,100,100,100,3.7,3.1,0.2,95,100,85,100,100,100,100,95,100,90,100,100,100
CN(C)c1cc2c(Nc3ccc4c(cnn4Cc4ccccc4)c3)ncnc2cn1 [GW282974X],100,87,98,100,79,100,100,97,94,100,90,100,100,100,100,73,74,100,92,98
COc1ccc2c(-c3ccnc(Nc4cccc(OC(F)(F)F)c4)n3)cnn2n1 [GW810372X],100,100,100,100,100,100,100,86,87,88,100,100,89,100,100,78,100,100,57,87
COc1cc(C)c(N(C)C(=O)CN(C)C)cc1Nc1nc(Nc2cccc(F)c2C(N)=O)c2cc[nH]c2n1 [GSK2219385],100,100,80,100,98,85,100,4.5,13,1.7,100,100,94,86,100,70,85,93,90,76
Cl.c1ccc(Cc2nc3ccc(Nc4ncnc5ccccc45)cc3[nH]2)cc1 [GR269666A],100,89,100,100,93,100,100,95,100,99,100,100,94,100,100,77,100,100,100,100
COc1cc(N2CCN(C(C)C)CC2)ccc1Nc1nc(Nc2ccc(F)cc2C(=O)NC[C@@H](O)CO)c2cc[nH]c2n1 [GSK1392956A],100,86,94,100,83,100,100,0.1,1.1,0.2,100,100,92,67,100,73,95,91,90,46
COc1cc2ncn(-c3cc(O[C@H](C)c4ccccc4Cl)c(C(N)=O)s3)c2cc1OC [GSK237701A],100,100,100,83,100,88,100,100,94,79,54,100,100,29,100,97,87,38,74,50
CC(C)COC(=O)c1ccc2c(c1)/C(=C/Nc1ccc(S(N)(=O)=O)cc1)C(=O)N2 [GW416981X],100,100,100,100,100,100,100,93,94,100,100,92,44,97,100,85,66,65,35,100
CN1CCN(C(=O)c2ccc(NC(=O)Nc3ccc(N(C)c4ccnc(Nc5ccc(CS(C)(=O)=O)cc5)n4)cc3)cc2)CC1.Cl [GW830263A],94,79,100,47,100,100,100,64,83,76,82,87,28,78,100,67,0,0.4,0.2,9.7
NS(=O)(=O)c1ccc(N/N=C2\C(=O)Nc3ccc(Cl)cc32)cc1 [GW280670X],100,100,100,100,100,100,100,100,100,100,100,88,97,100,100,91,91,100,100,100
CCS(=O)(=O)c1ccc(OC)c(Nc2ncc(-c3cccc(F)c3)o2)c1 [GW621970X],100,49,100,100,100,100,100,88,97,73,100,91,100,100,100,75,100,89,100,97
COc1cccc(-c2c[nH]c3c(N/N=C/c4ccncc4)ncnc23)c1 [GW814408X],71,59,100,36,100,100,100,97,99,100,100,85,100,100,100,100,82,75,48,71
NS(=O)(=O)c1ccc(N/N=C2\C(=O)Nc3ccc(C(=O)NCc4ccncc4)cc32)cc1 [GW300657X],100,100,87,100,82,100,100,83,82,77,78,83,27,86,100,70,57,59,76,95
